Seven compounds from PubChem BioAssay (Tox21) can be followed below.

A number with no mark means an inactive call. Records with an inconclusive call do not appear. Active and inactive are the calls of the source. Unless noted, the call rests on the fitted dose curve; in most records, active means well fitted curve in the direction sought with a large enough effect in the repeat runs; inconclusive means weak or mixed curves; inactive means no such curve, though single readings can be large; an effect the other way counts as inactive or inconclusive.

Experiment [1] has as its target Luciferin 4-monooxygenase (Photinus pyralis) (UniProt P08659). The experiment can be described thus: qHTS assay to identify small molecule inhibitors of firefly luciferase (AID 1224835). Further: nearly all actives have a fitted effect of over 25% in size. The gist of the method:
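Quantitative HTS format; KM concentrations of both substrates. Purified P. pyralis FLuc activity quantified from luminescence images.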
For orientation: In qHTS, concentration-response curves come from the screen itself.

Experiment [2] can be described thus: qHTS assay to identify small molecule agonists of the constitutive androstane receptor (CAR) signaling pathway - cell viability counter screen (AID 1224836). Further: nearly all actives have a fitted effect of over 45% in size. The gist of the method:
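Compound titrations (15 concentrations) went onto HepG2-CYP2B6-hCAR cells 4 h after seeding, alongside PK11195 at a final 0.75 uM; a 23 h, 37 C/5% CO2 incubation preceded CellTiter-Fluor viability measurement.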

The nature of experiment [3]: qHTS assay to identify small molecule antagonists of the constitutive androstane receptor (CAR) signaling pathway - cell viability counter screen (AID 1224837). Further: nearly all actives have a fitted effect of over 45% in size. The method in brief:
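Counter screen run in HepG2-CYP2B6-hCAR cells: 4 hr settle, compound titration (15 concentrations) with 50 nM CITCO, 23 hr at 37 C/5% CO2, CellTiter-Fluor fluorescence.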

Experiment [4] deals with Nuclear receptor subfamily 1 group I member 3 (Homo sapiens) (UniProt Q14994). The experiment can be described thus: qHTS assay to identify small molecule antagonists of the constitutive androstane receptor (CAR) signaling pathway (AID 1224838).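 Further: HepG2 cells stably expressing hCAR with CYP2B6 luciferase reporter stimulated by CITCO; nearly all actives have a fitted effect of over 40% in size.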 The method in brief:
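Cell line: HepG2 double-stable for hCAR and CYP2B6-2.2kb reporter. Agonist: CITCO, 50 nM final. Compounds: 15 concentrations, 24 h, 37 C. Detection: ONE-Glo luminescence.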

The target is the same in experiment [5]. The experiment can be described thus: qHTS assay to identify small molecule agonists of the constitutive androstane receptor (CAR) signaling pathway (AID 1224839). Further: nearly all actives have a fitted effect of over 15% in size. Further: potency means the concentration at half of the fitted maximal effect.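 On activation: HepG2 cells stably carrying human CAR and a CYP2B6 luciferase reporter.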 The method in brief: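 In this screen, CAR-driven CYP2B6 promoter activity is measured by luminescence in HepG2-CYP2B6-hCAR cells after 24 h with test compounds and 0.75 uM PK11195 (final concentration).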

Experiment [6] is described as follows: qHTS assay to identify small molecule antagonists of the estrogen related receptor signaling pathway with the pleiotropic PPARgamma coactivator (PGC) from Tox21 10K library - cell viability counter screen (AID 1224840; active means well fitted cell-killing curve with a large enough effect in the repeat runs, not every such curve was filed as active; further: nearly all actives have a fitted effect of over 40% in size). The gist of the method:
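Following seeding of 2,000 PGC/ERR cells/well and 6 hours' incubation, test compounds were delivered in DMSO. The plates then sat 17.5 hours at 37 C before a fluorogenic live-cell protease reagent (CellTiter-Fluor) was read after 30 min.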

A short description of experiment [7]: qHTS assay to identify small molecule antagonists of the estrogen related receptor signaling pathway with the pleiotropic PPARgamma coactivator (PGC) from Tox21 10K library (AID 1224841; call rule not given here; further: actives are mostly falling curves and most rising ones were filed inactive; nearly all actives have a fitted effect of over 50% in size). The gist of the method: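 qHTS antagonist format: PGC/ERR cells, 2k/well, compound in DMSO by pin transfer after 6 h attachment, 18 h treatment at 37 C, One-Glo luminescence read at 30 min.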

Experiment [8] is described as follows: qHTS assay to identify small molecule agonists of the estrogen related receptor signaling pathway with the pleiotropic PPARgamma coactivator (PGC) from Tox21 10K library (AID 1224842). Further: nearly all actives have a fitted effect of over 15% in size. The gist of the method: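 PGC/ERR reporter cells (NTP line) were seeded 2,000 per well, rested 6 h at 37 C/5% CO2, then pin-dosed with compounds in DMSO for 18 h at 37 C; luciferase read by One-Glo luminescence after 30 min at room temperature.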

Experiment [9] has as its target Thyrotropin receptor (Homo sapiens) (UniProt P16473). The experiment can be described thus: qHTS assay to identify small molecule agonists of the thyroid stimulating hormone receptor (TSHR) signaling pathway (AID 1224843; calls by dose curve; further: nearly all actives have a fitted effect of over 45% in size; further: potency means the concentration at half of the fitted maximal effect). The method in brief: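 TSHR-expressing HEK293 cells (800 per well) were exposed to compounds for 30 min at room temperature. cAMP was then detected by HTRF competition with cAMP-d2 and anti-cAMP cryptate, read after 1 h at room temperature. Fifteen concentrations, triplicate.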

Experiment [10] can be described thus: qHTS assay to identify small molecule agonists of the hypoxia (HIF-1) signaling pathway - cell viability counter screen (AID 1224844; calls by dose curve; further: nearly all actives have a fitted effect of over 50% in size). The gist of the method:
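Cells (HRE-bla ME-180, 2,000 per well) sat 5 hrs at 37C, got compound for 17 hrs, were read for CCF4-AM FRET, and were finally lysed with CellTiter-Glo for a 30 min room-temperature luminescence read.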

The nature of experiment [11]: qHTS assay to identify small molecule agonists of the hypoxia (HIF-1) signaling pathway (AID 1224846; active means well fitted activation curve with a large enough effect in the signal ratio in the repeat runs, not every such curve was filed as active; the % refers to the signal ratio). The method in brief:
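A low-serum medium (0.5% dialyzed FBS) holding 2,000 HRE-bla ME-180 cells per well is preincubated for 5 hrs, dosed with compounds by pintool, and kept a further 17 hrs at 37C, 5% CO2 before CCF4-AM FRET detection of beta-lactamase.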

Experiment [12] is described as follows: qHTS assay to identify small molecule antagonists of the estrogen related receptor (ERR) signaling pathway from Tox21 library (AID 1224848). Further: nearly all actives have a fitted effect of over 50% in size. The method in brief:
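Cells: ERR line, 2,000/well; 6 h preincubation 37 C/5% CO2. Cpd in DMSO via pin tool; 18 h, 37 C. ONE-Glo, 30 min RT, luminescence.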

Experiment [13] is described as follows: qHTS assay to identify small molecule agonists of the estrogen related receptor (ERR) signaling pathway from Tox21 library (AID 1224849; calls by dose curve; further: nearly all actives have a fitted effect of over 15% in size). Conditions: ERR reporter cell line, ONE-Glo luciferase, 18 h; at 92.4 µM (top of the series) unless noted. The gist of the method: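 Screening used an NTP-provided ERR luciferase cell line. Compounds in DMSO were added 6 h after seeding and left 18 h at 37 C before a 30 min ONE-Glo step and luminescence reading.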

A short description of experiment [14]: qHTS RealTime-Glo MT Cell Viability Assay in HepG2 cells - 24 hour (AID 1224867). Further: nearly all actives have a fitted effect of over 50% in size. The method in brief:
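HepG2 cells (600/well) were dispensed with RealTime-Glo reagents, incubated 5 h at 37 °C, then treated with compounds in DMSO for up to 40 h. Nonlytic NanoLuc luminescence reflecting viable cells was read at each stated time point.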

The nature of experiment [15]: qHTS RealTime-Glo MT Cell Viability Assay in HEK293 cells - 32 hour (AID 1224868). The method in brief:
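HEK293 cells seeded with NanoLuc/prosubstrate reagent, rested 5 h at 37 C, then dosed and kept at 37 C up to 40 h. Nonlytic real-time luminescence from viable cells read at 0, 8, 16, 24, 32 and 40 h.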

Experiment [16] is described as follows: A CellTox Green Cytotoxicity Assay to monitor cytotoxicity in HEK293 cells - 0 hour (AID 1224869). Further: nearly all actives have a fitted effect of over 50% in size. The gist of the method: (§1)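 Fluorescence intensity, read at 0, 8, 16, 24, 32 and 40 h of compound treatment, reflected dye binding to DNA of dead HEK293 cells; compounds (23 nL, DMSO) were added 5 h after plating cells with reagent.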
A short description of experiment [17]: qHTS RealTime-Glo MT Cell Viability Assay in HepG2 cells - 40 hour (AID 1224870). Further: nearly all actives have a fitted effect of over 50% in size. The gist of the method:
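HepG2 cells mixed with RealTime-Glo MT reagents (NanoLuc plus cell-permeant prosubstrate) were seeded at 600 cells/well, incubated 5 h at 37 C/5% CO2, then pinned with compounds in DMSO; nonlytic luminescence tracked viability during 40 h treatment.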

Experiment [18] can be described thus: qHTS assay to identify small molecule agonists of H2AX (AID 1224845; active means well fitted activation curve with a large enough effect in the signal ratio in the repeat runs, not every such curve was filed as active; the % refers to the signal ratio). The gist of the method:
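Wild-type CHO-K1 cells plated overnight, then exposed 3 hr at 37C to compounds at 15 concentrations (0.76% DMSO). Lysed, then HTRF anti-pH2AX(S139)-cryptate/anti-H2AX-d2 detection after 24 hr at room temperature; emissions 665 and 620 nm.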

Experiment [19] is described as follows: qHTS assay to identify small molecule agonists of H2AX - cell viability counter screen (AID 1224847; calls by dose curve; further: top concentration of the series differs between compounds; nearly all actives have a fitted effect of over 30% in size). The method in brief:
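Read-out: CellTiter-Glo luminescence, 30 min RT. Cells: wild-type CHO-K1, 1000/well, 10% FBS, plated overnight at 37C. Treatment: 15 concentrations, 3 hr, 37C, 0.76% DMSO.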

A short description of experiment [20]: A CellTox Green Cytotoxicity Assay to monitor cytotoxicity in HEK293 cells - 40 hour (AID 1224871). Further: nearly all actives have a fitted effect of over 45% in size. The method in brief:
as §1
On the % scale 0 is the no-effect control and ±100 the full control effect.

Sequence of Thyrotropin receptor (Homo sapiens) (P16473 whole entry, looked up): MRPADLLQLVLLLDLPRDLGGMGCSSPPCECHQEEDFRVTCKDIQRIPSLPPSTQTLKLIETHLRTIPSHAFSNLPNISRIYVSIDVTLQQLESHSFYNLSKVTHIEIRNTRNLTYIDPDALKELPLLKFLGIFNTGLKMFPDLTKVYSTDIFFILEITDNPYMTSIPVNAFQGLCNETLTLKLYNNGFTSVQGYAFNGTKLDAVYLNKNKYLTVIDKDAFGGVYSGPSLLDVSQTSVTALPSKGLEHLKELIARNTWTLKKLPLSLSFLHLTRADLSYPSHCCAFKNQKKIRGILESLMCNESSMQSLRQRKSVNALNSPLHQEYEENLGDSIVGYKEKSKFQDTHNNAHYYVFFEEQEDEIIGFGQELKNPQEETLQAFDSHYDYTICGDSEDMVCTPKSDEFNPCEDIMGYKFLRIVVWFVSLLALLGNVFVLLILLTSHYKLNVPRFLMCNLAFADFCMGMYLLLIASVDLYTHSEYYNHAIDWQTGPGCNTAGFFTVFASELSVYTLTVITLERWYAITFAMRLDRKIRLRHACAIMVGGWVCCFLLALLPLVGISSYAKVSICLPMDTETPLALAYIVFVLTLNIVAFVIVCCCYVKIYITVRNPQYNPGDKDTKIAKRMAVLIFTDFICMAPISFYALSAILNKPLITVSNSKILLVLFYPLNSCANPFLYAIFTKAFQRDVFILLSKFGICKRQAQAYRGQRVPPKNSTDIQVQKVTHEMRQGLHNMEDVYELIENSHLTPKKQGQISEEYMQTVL
Sequence of Nuclear receptor subfamily 1 group I member 3 (Homo sapiens) (Q14994 whole entry, looked up): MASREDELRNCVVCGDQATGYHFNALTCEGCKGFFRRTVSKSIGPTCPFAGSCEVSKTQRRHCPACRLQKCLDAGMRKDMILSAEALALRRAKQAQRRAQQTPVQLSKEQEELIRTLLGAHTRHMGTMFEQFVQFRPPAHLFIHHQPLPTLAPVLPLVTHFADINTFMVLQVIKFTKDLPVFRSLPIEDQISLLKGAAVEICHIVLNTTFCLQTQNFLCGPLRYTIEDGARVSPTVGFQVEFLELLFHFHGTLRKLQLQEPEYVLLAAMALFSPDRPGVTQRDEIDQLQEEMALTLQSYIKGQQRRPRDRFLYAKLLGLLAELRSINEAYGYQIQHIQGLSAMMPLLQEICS
Sequence of Luciferin 4-monooxygenase (Photinus pyralis) (P08659 whole entry, looked up): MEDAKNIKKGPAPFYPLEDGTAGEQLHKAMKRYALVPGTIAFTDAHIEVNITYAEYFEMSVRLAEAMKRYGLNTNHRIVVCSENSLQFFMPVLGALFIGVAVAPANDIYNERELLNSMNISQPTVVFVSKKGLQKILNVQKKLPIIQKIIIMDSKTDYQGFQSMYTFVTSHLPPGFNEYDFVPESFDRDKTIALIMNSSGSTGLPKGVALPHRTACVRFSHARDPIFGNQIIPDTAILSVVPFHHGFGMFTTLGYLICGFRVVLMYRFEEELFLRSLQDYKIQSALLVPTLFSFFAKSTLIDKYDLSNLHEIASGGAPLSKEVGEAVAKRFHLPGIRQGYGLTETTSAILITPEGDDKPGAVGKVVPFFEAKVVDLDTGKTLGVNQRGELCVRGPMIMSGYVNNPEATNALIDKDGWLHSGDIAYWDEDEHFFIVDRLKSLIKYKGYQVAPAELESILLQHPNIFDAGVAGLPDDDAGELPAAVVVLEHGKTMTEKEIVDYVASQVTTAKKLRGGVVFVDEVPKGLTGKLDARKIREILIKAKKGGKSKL

Consider `CCCSP(=S)(OCC)Oc1ccc(Cl)cc1Cl` (configuration not stated), for which the Potency result in experiment [1], in experiment [2], in experiment [3], in experiment [4], in [6] and in experiment [7] was “inactive” each time. For the same compound, the Potency result in experiment [9], in experiment [10], in experiment [12], in experiment [14], in experiment [15] and in experiment [16] was “inactive” throughout. Moreover, in experiment [17], the Potency entry was “inactive”. Besides, the Potency in experiment [5] is 27.3 µM (active). For the same compound, the outcome in experiment [8] and in experiment [11] was inactive. Moreover, the activity change, positive = activation in experiment [13] is 2.16%.

Take `O=NN1CCCCC1`: the Potency result in experiment [1], in experiment [2], in [3], in [4], in experiment [5] and in [6] was “inactive” each time. For the same compound, the Potency result in experiment [9], in experiment [10], in [18], in experiment [19], in [14] and in [15] was “inactive” each time. In addition, the Potency entry in experiment [16] and in experiment [17] was “inactive” throughout. The compound was classed as inactive in [11].

Regarding `CN1CCC(N(Cc2ccccc2)c2ccccc2)CC1`, the Potency entry in experiment [1], in experiment [2], in experiment [3], in experiment [4], in [5] and in [6] was “inactive” throughout. Moreover, the Potency result in experiment [10], in experiment [18], in experiment [19], in experiment [14], in [15] and in [16] was “inactive” in each case. The Potency result in experiment [17] and in experiment [20] was “inactive” throughout. Further, the Potency in experiment [9] is 13.3 µM (active). In addition, the compound was called inactive in [11].

Turning to `CN(C)CCc1ccc(O)cc1`, the Potency entry in experiment [1], in experiment [2], in [3], in [4], in experiment [5] and in [6] was “inactive” in each case. The Potency result in experiment [7], in experiment [9], in [10], in [18], in experiment [19] and in experiment [12] was “inactive” each time. Moreover, the Potency entry in experiment [14], in experiment [16], in [17] and in experiment [20] was “inactive” throughout. The outcome in experiment [8] and in [11] was inactive. Further, in [13], the activity change, positive = activation is 5.13% [at 42.5 µM].

Take `CC1(C)C(=O)NC(=O)NC1=O`: the Potency result in experiment [1], in experiment [2], in experiment [3], in experiment [4], in experiment [5] and in experiment [6] was “inactive” throughout. Moreover, the Potency result in experiment [7], in experiment [9], in experiment [10], in experiment [18], in [19] and in experiment [12] was “inactive” in each case. The Potency entry in [14], in [15], in experiment [16] and in [17] was “inactive” throughout. The outcome in experiment [8] and in experiment [11] was inactive. Further, the activity change, positive = activation in [13] was -0.272%.

In the case of `C#CCN1C(=O)COc2cc(F)c(N3C(=O)C4=C(CCCC4)C3=O)cc21`, the Potency result in [1], in experiment [2], in [3], in experiment [4], in experiment [6] and in experiment [9] was “inactive” throughout. The Potency result in [10], in [18], in experiment [19], in experiment [14], in experiment [15] and in experiment [16] was “inactive” in each case. The Potency result in experiment [17] is “inactive”. For the same compound, the Potency in experiment [5] was 48.6 µM (active). Also, the call in [8] and in experiment [11] was inactive. Further, in experiment [13], the activity change, positive = activation is -22.6%.

Consider `C[C@]12CC[C@H]3[C@@H](CCC4=CC(=O)CC[C@@]43C)[C@@H]1CC[C@@H]2C(=O)O`, for which the Potency result in [1], in [2], in experiment [3], in [4], in experiment [5] and in [6] was “inactive” in each case. In addition, the Potency entry in experiment [7], in [9], in experiment [10], in experiment [18], in [19] and in [12] was “inactive” throughout. The Potency entry in experiment [14], in experiment [15], in experiment [16] and in experiment [17] was “inactive” each time. Besides, the compound was classed as inactive in experiment [8] and in experiment [11]. For the same compound, the activity change, positive = activation in experiment [13] was -8.07% [at 42.5 µM].
